# CYP2C9 inh – inhibitors of human CYP2C9; CYP2C9 Supersomes, luciferin-H conversion, luminescence; inhibition, % at 5 µM; 96,000 tested, 20% active; AID 777;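 active = blocking of liver enzyme CYP2C9 beyond about 50% at 5 µM, limit read from the data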
# E-sel TNF inh – TNF alpha driven E-selectin expression inhibition. 120,000 tested, 0.71% active. inhibition, % at 2 µM. HUVEC TNFa-induced E-selectin immunofluorescence, high content;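 active = inhibition above the batch mean plus 3 SD, and confirmed as a hit on visual image review, cut at about 43% in these data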;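 note: 0% = TNF-stimulated DMSO wells and 100% = unstimulated control wells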
# cytoskel mod – cytoskeleton assembly modification; HUVEC TNFa F-actin phalloidin imaging, high content; inhibition, % at 2 µM; 91,000 tested, 0.18% active; AID 836;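 active = inhibition above the batch mean plus 3 SD and confirmed as a hit by visual image inspection, cut at about 30% in these data, passing the limit was not always enough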
# CYP2C19 act – increases human CYP2C19 enzyme activity. P33261. recombinant CYP2C19, luciferin-H EGE luminescence; active compounds read high; 0 = fully inhibited enzyme, 1 = untreated enzyme. activation factor at 5 µM. 96,000 tested, under 10 active. AID 1025;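 active = activation factor of at least 2 at 5 µM in the primary screen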;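 note: 0 = wells with 2.5 mM tranylcypromine and 1 = vehicle-only wells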
# Target sequence (P33261 whole entry, looked up): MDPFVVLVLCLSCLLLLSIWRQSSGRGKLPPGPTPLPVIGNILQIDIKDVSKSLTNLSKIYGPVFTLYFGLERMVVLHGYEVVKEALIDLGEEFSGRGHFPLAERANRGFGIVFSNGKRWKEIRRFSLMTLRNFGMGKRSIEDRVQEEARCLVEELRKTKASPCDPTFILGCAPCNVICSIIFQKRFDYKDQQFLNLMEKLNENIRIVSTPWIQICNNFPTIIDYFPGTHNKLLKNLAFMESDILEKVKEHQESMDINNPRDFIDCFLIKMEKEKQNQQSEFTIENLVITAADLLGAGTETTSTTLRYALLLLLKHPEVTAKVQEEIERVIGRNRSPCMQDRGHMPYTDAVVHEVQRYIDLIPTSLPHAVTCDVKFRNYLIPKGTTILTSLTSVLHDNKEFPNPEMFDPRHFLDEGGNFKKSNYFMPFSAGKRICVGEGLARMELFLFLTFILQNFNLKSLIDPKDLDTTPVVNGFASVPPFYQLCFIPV
# CYP2C19 inhib – human CYP2C19 inhibition; CYP2C19 Supersomes, luciferin-H EGE luminescence, 30 min; inhibition, % at 5 µM; 96,000 tested, 21% active; AID 778;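 active = CYP2C19 inhibition above a set limit at 5 µM in the primary screen, cut at about 50% in these data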;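 note: plate controls were negative control wells for no effect and 2.5 mM tranylcypromine positive control for full effect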
# CYP2C9 activ – CYP2C9 (human) activation; P11712; recombinant CYP2C9, luciferin-H conversion, luminescence; active compounds read high; factor 1 = untreated enzyme, 0 = blocked; activation factor at 5 µM; 96,000 tested, 1.4% active;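 active = activation factor of 2 or more for CYP2C9 at a 5 µM dose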;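 note: 0 = sulfaphenazole-blocked wells and 1 = vehicle-only wells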
# * = called active by the depositor; / = no result given. An excerpt weighted towards active compounds, which were near 22% of everything screened.
SMILES,CYP2C9 inh,E-sel TNF inh,cytoskel mod,CYP2C19 act,CYP2C19 inhib,CYP2C9 activ
Cc1ccc(C(=O)NNC(=O)Cc2ccccc2)cc1,12,12,5,0.8,23,0.9
c1ccc(CSc2nnc(-c3ccncc3)o2)cc1,93*,-15,-14,0,97*,0.1
CCC(C)(C)NC(=O)C1CCN(S(=O)(=O)c2cccs2)CC1,/,-18,/,/,/,/
COC(=O)c1ccccc1NC(=O)c1ccc(COc2ccccc2)o1,-18,-22,-4,0.8,21,1.2
CC(C(N)=O)N1C(=O)c2cccc3cccc1c23 (configuration not stated),-220,11,6,1,-3,3.2*
Cc1cc(NC(=O)c2ccc3c(c2)C(=O)N(C2CCCCC2)C3=O)no1,6,-8,-4,1.1,-6,0.9
CCOC(=O)c1c(-c2ccccc2)oc2ccc(O)c(CN3CCN(C)CC3)c12,/,13,/,/,/,/
Cc1cc2c(cc1C)CSC(c1ccccc1OC(=O)C(C)(C)C)SC2,52*,-5,-4,0.7,27,0.5
COCCSc1nc2c(c(=O)[nH]c(=O)n2C)n1CCC(C)C,33,-6,6,1,-5,0.7
COc1ccc(S(=O)(=O)NCC2CCC(C(=O)N3CCC4(CC3)OCCO4)CC2)cc1 (configuration not stated),/,-4,14,/,/,/
COc1ccccc1OCc1ccc(C(=O)NCc2ccco2)o1,24,8,0,0.2,76*,0.8
COc1cnn(-c2ccccc2)c(=O)c1SCc1ccc(Cl)cc1Cl,47,-22,-8,0.3,67*,0.5
Clc1cc(Br)ccc1OCCn1ccnc1,93*,5,-7,0,96*,0.1
CCn1c(C(C)NC(=O)c2cccs2)nc2ccccc21 (configuration not stated),52*,-24,/,0.7,33,0.5
COc1ccc(OC)c(N2C(=O)C(Cl)=C(N3CCOCC3)C2=O)c1,22,/,-29,0.4,60*,0.8
COc1ccc(-c2[nH]ncc2-c2ccc(Cl)cc2)c(O)c1,43,/,-29,0.3,75*,0.6
CCCSc1nnc2[nH]c(=O)cc(N)n12,/,-6,4,/,/,/
Cc1cc(NC(=O)c2cc(-c3ccccc3)on2)no1,0,-3,-13,1.1,-15,1
CS/C(=N/S(=O)(=O)c1ccc(C)cc1)c1ccccc1,/,-7,/,/,/,/
CCCCNC(=O)CSc1cc(=O)n(C)c2ccccc12,-4,/,31*,0.9,9,1
Cc1ncc(CSc2nc3ccccc3[nH]2)c(N)n1,-10,-1,-12,1.1,-6,1.1
Cc1noc(C)c1COC(=O)CCN1c2ccccc2Sc2ccccc21,98*,-20,26,0.1,88*,0
C/C(=C/C(=O)NCc1ccccc1)C(=O)O,1,42,2,1.1,-7,1
COc1ccc(CCNC(=S)Nc2cc(C)ccc2C)cc1,54*,20,/,0.3,67*,0.5
Nc1cc(N2CCCCC2)c(Cl)cc1[N+](=O)[O-],53*,2,-8,0.2,80*,0.5
SMILES,CYP2C9 inh,E-sel TNF inh,cytoskel mod,CYP2C19 act,CYP2C19 inhib,CYP2C9 activ
COc1ccc(OC)c(S(=O)(=O)Nc2ccc(C(N)=O)cc2)c1,30,-14,-14,0.4,60*,0.7
CCN1CCCC1CNC(=O)c1csc2c1CCCC2 (configuration not stated),-9,-6,18,1,4,1.1
CCCCOP(=O)(OCCCC)C1(NS(=O)(=O)c2ccccc2)C=CC(=O)c2ccccc21 (configuration not stated),60*,4,/,0.5,47,0.4
CC12CCC(C(=O)N3CCN(Cc4ccccc4)CC3)(OC1=O)C2(C)C (configuration not stated),67*,9,-6,0.3,72*,0.3
S=C(NCc1cccnc1)Nc1cccc(Cl)c1,66*,/,7,0.3,73*,0.3
COc1ccc(S(=O)(=O)N2CCN(c3nc4ccccc4nc3-n3nc(C)cc3C)CC2)cc1,59*,-14,-12,0.9,14,0.4
Oc1ccc(C(=S)N2CCCCC2)cc1,-18,10,-21,0.9,15,1.2
Cc1csc2nc(CCNS(=O)(=O)c3ccc4c(c3)OCCO4)cn12,-52,/,-7,0.4,62*,1.5
O=C(Nc1ncccn1)C1c2ccccc2Oc2ccccc21,/,-22,/,/,/,/
CCOC(=O)CNC(=O)c1ccccc1Br,-11,/,6,1,-3,1.1

# Assay outcomes: PubChem BioAssay, several laboratories
